PubChem BioAssay (NCATS)
Results filed as inconclusive are left out. Unmarked numbers belong to inactive results. Active and inactive are the calls of the source. Calls come from the whole dose curve; as a rule, active = well fitted cell-killing curve with a large enough effect; inconclusive = small, poorly fitted or top-dose-only effect, or effect the other way; inactive = flat fitted curve, though single readings scatter. Where a SMILES comes first, the peptide text is derived from it. [ ]: non-standard residue; d: D form. pGlu = O=C1CC[C@@H](C(=O)O)N1; Thz = O=C(O)[C@@H]1CSCN1
% is set by controls: 0 for no effect and ±100 for the full control effect; potency is the fitted concentration of half-maximal effect.

These compounds were tested on JEG-3 (assay: Primary qHTS to identify gynecologic anti-cancer compounds using libraries of approved drugs and bioactive compounds (AID 1345084; note: nearly all actives have a fitted effect of over 55% in size)). Settings: Gynecologic cancer cell panel viability, ATPlite luminescence, 48 h; series mostly up to 57.5 µM; activity change, negative = cytotoxicity: at the top concentration.
How it was run: (§1)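 Five-concentration response, 48 h; readout is ATP-driven luciferase luminescence.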
For O=Cc1ccc(O)c(O)c1O, the “activity change, negative = cytotoxicity” value was 3.39%.
In the case of CN1[C@@H]2CC[C@H]1CC(OC(=O)C(CO)c1ccccc1)C2 (stereo not given in full), the “activity change, negative = cytotoxicity” value was 1.97%.
With O=C(O)c1cc(O)c(O)c(O)c1 the “activity change, negative = cytotoxicity” value was 0.544%.
With Cc1[nH]cnc1CN1CCc2c(c3ccccc3n2C)C1=O the “activity change, negative = cytotoxicity” value was -19.9%.
O=C(O)CC1CC(c2ccccc2)=NO1 (stereo not given) was tested, and the “activity change, negative = cytotoxicity” value was 14% [at 25.3 µM].
CN(CCCOc1ccc(Cc2ccccc2)cc1)CCC(=O)O was tested, and the “activity change, negative = cytotoxicity” value was 1.24%.
In the case of COC(=O)C1=C(C)NC(C)=C(C(=O)OCC(C)C)C1c1ccccc1[N+](=O)[O-] (stereo not given), the “activity change, negative = cytotoxicity” value was -23.6%.
With O=C(O)[C@H](CC(=O)N1C[C@H]2CCCC[C@H]2C1)Cc1ccccc1 the “activity change, negative = cytotoxicity” value was 19.2%.
For NC(=O)C(c1ccccc1)(c1ccccc1)[C@@H]1CCN(CCc2ccc3c(c2)CCO3)C1, the “activity change, negative = cytotoxicity” value was -20.4%.
CCN(CC)CCCCNc1ncc2cc(-c3c(Cl)cccc3Cl)c(NC(=O)NC(C)(C)C)nc2n1 was tested, and the “activity change, negative = cytotoxicity” value was 5.54%.
Nc1ccc(O)c([N+](=O)[O-])c1 was tested, and the “activity change, negative = cytotoxicity” value was -0.474% [at 116 µM].
In the case of O=c1[nH]c2ccccc2n1CCCN1CCN(C(c2ccccc2)c2ccccc2)CC1, the “activity change, negative = cytotoxicity” value was -5.96%.
With O=C(Nc1ccc2c(c1)CCN(Cc1ncn[nH]1)C2)c1ccccc1-c1ccc(C(F)(F)F)cc1 the “activity change, negative = cytotoxicity” value was 10.4%.
In the case of Nc1ccc([N+](=O)[O-])cc1O, the “activity change, negative = cytotoxicity” value was 4.89% [at 116 µM].
With CC(=O)O[C@H]1C[C@@]2(C)[C@@H](C[C@@H](O)[C@H]3[C@@]4(C)CC[C@@H](O)[C@@H](C)[C@@H]4CC[C@@]32C)/C1=C(\CCC=C(C)C)C(=O)O the “activity change, negative = cytotoxicity” value was 0.815%.
For COc1cc(CNC(=O)CCCC/C=C/C(C)C)ccc1O, the “activity change, negative = cytotoxicity” value was -1.05%.
In the case of Fc1ccc2[nH]c(CN3CCN(c4ccccn4)CC3)cc2c1, the “activity change, negative = cytotoxicity” value was 2.69%.
With O=C(Nc1ccc2[nH]ncc2c1)C1CCC1 the “activity change, negative = cytotoxicity” value was 3.89%.
With Cc1cc(O)c2ccccc2c1O the “activity change, negative = cytotoxicity” value was -5.89%.
With O=[N+]([O-])c1ccc(CNc2nc(NCc3cccc(C(F)(F)F)c3)nc3nc[nH]c23)cc1 the “activity change, negative = cytotoxicity” value was 1.49%.
O=C(O)/C=C\C(=O)O was tested, and the “activity change, negative = cytotoxicity” value was -16.8%.
CCCCN(CC)c1nc(C)nc2c1c(C)cn2-c1c(C)cc(C)cc1C was tested, and the “activity change, negative = cytotoxicity” value was -1.27%.
With CC(C(=O)O)c1ccc(C(=O)c2ccccc2)s1 (stereo not given) the “activity change, negative = cytotoxicity” value was 0.453%.
With CC1(C)[C@@H](O[C@H]2O[C@H](C(=O)O)[C@@H](O)[C@H](O)[C@H]2O[C@@H]2O[C@H](C(=O)O)[C@@H](O)[C@H](O)[C@H]2O)CC[C@]2(C)[C@H]3C(=O)C=C4[C@@H]5C[C@@](C)(C(=O)O)CC[C@]5(C)CC[C@@]4(C)[C@]3(C)CC[C@@H]12 the “activity change, negative = cytotoxicity” value was -0.551% [at 25.3 µM].
With CC(C(=O)O)c1ccc(C(=O)c2cccs2)cc1 (stereo not given) the “activity change, negative = cytotoxicity” value was 9.29%.
Nc1nc2ccc([N+](=O)[O-])cc2s1 was tested, and the “activity change, negative = cytotoxicity” value was -11.6% [at 116 µM].
With O=C1CC[C@@H](C(=O)N2CSC[C@H]2C(=O)O)N1 ([pGlu]-[Thz]-OH) the “activity change, negative = cytotoxicity” value was -0.056%.
In the case of CC1(C)S[C@@H]2[C@H](NC(=O)[C@H](N)c3ccccc3)C(=O)N2[C@H]1C(=O)O, the “activity change, negative = cytotoxicity” value was -5.31%.
For COC(=O)Nc1nc2ccc(C(=O)C3CC3)cc2[nH]1, the Potency was 7.94 µM (active).
Oc1c(Br)cc(Br)c2cccnc12 was tested, and the “activity change, negative = cytotoxicity” value was -11.7%.
S=c1[nH]c2ccccc2s1 was tested, and the “activity change, negative = cytotoxicity” value was -9.58% [at 116 µM].

What follows are compounds tested on OV90 in the same assay as above. Settings: Gynecologic cancer cell panel viability, ATPlite luminescence, 48 h; series mostly up to 57.5 µM; activity change, negative = cytotoxicity: at the top concentration.
How it was run: as §1
For O=Cc1ccc(O)c(O)c1O, the “activity change, negative = cytotoxicity” value was 0.73%.
For CN1[C@@H]2CC[C@H]1CC(OC(=O)C(CO)c1ccccc1)C2 (stereo not given in full), the “activity change, negative = cytotoxicity” value was 12.2%.
With O=C(O)c1cc(O)c(O)c(O)c1 the “activity change, negative = cytotoxicity” value was 0.834%.
For O=C(O)CC1CC(c2ccccc2)=NO1 (stereo not given), the “activity change, negative = cytotoxicity” value was 1.41% [at 25.3 µM].
For CN(CCCOc1ccc(Cc2ccccc2)cc1)CCC(=O)O, the “activity change, negative = cytotoxicity” value was 4.37%.
With COC(=O)C1=C(C)NC(C)=C(C(=O)OCC(C)C)C1c1ccccc1[N+](=O)[O-] (stereo not given) the “activity change, negative = cytotoxicity” value was 11.4%.
In the case of O=C(O)[C@H](CC(=O)N1C[C@H]2CCCC[C@H]2C1)Cc1ccccc1, the “activity change, negative = cytotoxicity” value was 1.61%.
In the case of CCN(CC)CCCCNc1ncc2cc(-c3c(Cl)cccc3Cl)c(NC(=O)NC(C)(C)C)nc2n1, the Potency was 7.94 µM (active).
In the case of O=C(Nc1ccc2c(c1)CCN(Cc1ncn[nH]1)C2)c1ccccc1-c1ccc(C(F)(F)F)cc1, the “activity change, negative = cytotoxicity” value was 12.2%.
In the case of CC(=O)O[C@H]1C[C@@]2(C)[C@@H](C[C@@H](O)[C@H]3[C@@]4(C)CC[C@@H](O)[C@@H](C)[C@@H]4CC[C@@]32C)/C1=C(\CCC=C(C)C)C(=O)O, the “activity change, negative = cytotoxicity” value was 0.997%.
COc1cc(CNC(=O)CCCC/C=C/C(C)C)ccc1O was tested, and the “activity change, negative = cytotoxicity” value was -10.6%.
In the case of Fc1ccc2[nH]c(CN3CCN(c4ccccn4)CC3)cc2c1, the “activity change, negative = cytotoxicity” value was -0.945%.
O=C(Nc1ccc2[nH]ncc2c1)C1CCC1 was tested, and the “activity change, negative = cytotoxicity” value was -7.89%.
In the case of Cc1cc(O)c2ccccc2c1O, the “activity change, negative = cytotoxicity” value was -27.5%.
For O=C(O)/C=C\C(=O)O, the “activity change, negative = cytotoxicity” value was 3.9%.
With CCCCN(CC)c1nc(C)nc2c1c(C)cn2-c1c(C)cc(C)cc1C the “activity change, negative = cytotoxicity” value was 1.25%.
In the case of CC(C(=O)O)c1ccc(C(=O)c2ccccc2)s1 (stereo not given), the “activity change, negative = cytotoxicity” value was -0.231%.
CC1(C)[C@@H](O[C@H]2O[C@H](C(=O)O)[C@@H](O)[C@H](O)[C@H]2O[C@@H]2O[C@H](C(=O)O)[C@@H](O)[C@H](O)[C@H]2O)CC[C@]2(C)[C@H]3C(=O)C=C4[C@@H]5C[C@@](C)(C(=O)O)CC[C@]5(C)CC[C@@]4(C)[C@]3(C)CC[C@@H]12 was tested, and the “activity change, negative = cytotoxicity” value was 5% [at 25.3 µM].
With CC(C(=O)O)c1ccc(C(=O)c2cccs2)cc1 (stereo not given) the “activity change, negative = cytotoxicity” value was 1.3%.
Nc1nc2ccc([N+](=O)[O-])cc2s1 was tested, and the “activity change, negative = cytotoxicity” value was 5.43% [at 116 µM].
In the case of O=C1CC[C@@H](C(=O)N2CSC[C@H]2C(=O)O)N1 ([pGlu]-[Thz]-OH), the “activity change, negative = cytotoxicity” value was -1.79%.
CC1(C)S[C@@H]2[C@H](NC(=O)[C@H](N)c3ccccc3)C(=O)N2[C@H]1C(=O)O was tested, and the “activity change, negative = cytotoxicity” value was 12.6%.
For COC(=O)Nc1nc2ccc(C(=O)C3CC3)cc2[nH]1, the Potency was 11.2 µM (active).
In the case of S=c1[nH]c2ccccc2s1, the “activity change, negative = cytotoxicity” value was 5.53% [at 116 µM].
